Assay outcomes from PubChem BioAssay.
POLH inh: blocks human DNA polymerase eta activity; Q9Y253; recombinant Pol eta, fluorescent DNA replication assay; Potency, µM (titrated, usually from 114 µM), most hits filed as inhibitors; actives 1.2% (n = 390,000); AID 588591
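Pol eta at 10 nM preincubated with compounds 15 min at room temperature; reaction started with fluorescent substrate (50 nM final) and read kinetically at 0 and 10 min.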
POLB inh: blocks human DNA polymerase beta activity | P06746 | Pol beta primer extension/strand displacement, fluorescence kinetic | actives 1.3% (n = 340,000) | AID 485314 | Potency, µM (top dose mostly 114 µM), hits mostly inhibitors
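Kinetic readout of DNA synthesis with strand displacement by Pol beta. Compound and 10 nM enzyme sit 15 min at room temperature; 50 nM substrate starts the reaction, read immediately and at 10 min.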
WRN helicase inh: inhibitors of human WRN helicase | Q14191 | WRN helicase unwinding, fluorescent forked duplex, kinetic | Potency, µM (top dose mostly 114 µM), actives largely listed as inhibitors | actives 0.46% (n = 360,000); further: nearly all actives have a fitted effect of over 55% in size
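WRN at 20 nM final preincubated with compound 15 min at room temperature; reaction started with 100 nM fluorophore/quencher forked duplex oligonucleotide and 2 mM ATP final. Unwinding followed kinetically by red fluorescence (ex 525, em 598 nm).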
POLK inh: inhibitors of human DNA polymerase kappa; Q9UBT6; purified Pol kappa, fluorescent DNA synthesis assay, 10 min; Potency, µM (top dose mostly 107 µM), actives largely listed as inhibitors; actives 0.53% (n = 400,000); AID 588579
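10 nM Pol kappa was preincubated with compounds for 15 min at room temperature. Reaction started with 50 nM (final) substrate. Fluorescence read kinetically at 0 and 10 min.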
Pol iota inh: inhibitors of human DNA polymerase iota; Pol iota fluorescent replication assay, 10 min; Potency, µM (series often up to 115 µM), actives largely listed as inhibitors; actives 1% (n = 390,000); AID 588590
Target sequence (Q9UNA4 whole entry, looked up): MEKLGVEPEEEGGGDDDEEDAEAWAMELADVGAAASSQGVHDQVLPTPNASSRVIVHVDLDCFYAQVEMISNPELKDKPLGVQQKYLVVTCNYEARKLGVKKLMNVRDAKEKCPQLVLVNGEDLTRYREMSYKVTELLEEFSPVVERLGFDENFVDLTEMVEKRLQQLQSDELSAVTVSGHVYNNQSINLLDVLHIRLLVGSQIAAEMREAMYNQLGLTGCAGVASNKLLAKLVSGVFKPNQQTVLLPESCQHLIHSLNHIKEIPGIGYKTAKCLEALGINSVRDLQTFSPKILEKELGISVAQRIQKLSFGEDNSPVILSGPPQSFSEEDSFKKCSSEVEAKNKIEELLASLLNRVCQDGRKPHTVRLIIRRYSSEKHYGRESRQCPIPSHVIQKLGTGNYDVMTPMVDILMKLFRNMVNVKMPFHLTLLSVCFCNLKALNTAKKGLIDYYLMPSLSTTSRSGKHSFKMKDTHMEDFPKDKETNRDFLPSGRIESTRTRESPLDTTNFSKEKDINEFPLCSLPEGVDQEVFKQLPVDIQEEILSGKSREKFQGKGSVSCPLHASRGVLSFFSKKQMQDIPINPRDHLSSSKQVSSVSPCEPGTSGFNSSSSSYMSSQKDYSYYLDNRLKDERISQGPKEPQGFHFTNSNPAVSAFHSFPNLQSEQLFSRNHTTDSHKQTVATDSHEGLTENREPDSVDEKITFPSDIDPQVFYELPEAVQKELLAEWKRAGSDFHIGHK
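Pol iota at 10 nM preincubated 15 min with compounds at room temperature; reaction started with fluorescent substrate, 50 nM final. Fluorescence read kinetically at 0 and 10 min; buffer-only wells as negative control.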
A number is an active result; 0 = inactive; ? = inconclusive; - = not tested or not shown; ! = a repeat was not active; [ ] = dose if it differs, or a comment. This is a sample that favours compounds with a hit; in the whole collection about 2.3% have one here. The call rests on the fitted dose curve; in most records, active means well fitted curve in the direction sought with a large enough effect; inconclusive means small, poorly fitted or top-dose-only effect, or another doubt; inactive means no such curve, though single readings can be large; an effect the other way counts as inactive or inconclusive.

SMILES | POLH inh | POLB inh | WRN helicase inh | POLK inh | Pol iota inh
CC(C)NC(=O)c1cnc2sc(N3CCCCCC3)nn2c1=O | 0 | 0 | - | 0 | 0
CCCN1CCC(=O)N(C(CSc2ccc(OC)cc2)CC(C)C)CC1 (stereo unspecified) | - | - | - | 0 | 0
O=C1CCCC2=C1C(c1ccc(O)c(O)c1)Nc1ccc3ccccc3c12 (stereo unspecified) | ? | - | 0 | ? | 79µM
COc1ccc(N(C(=O)c2ccc(OC)c(OC)c2)S(=O)(=O)c2ccc(Cl)cc2)cc1 | 0 | 0 | - | 79µM | 89µM
CC[C@H](NC(=O)[C@H](CCCN=C(N)N)NC(=O)[C@H](Cc1c[nH]c2ccccc12)NC(=O)[C@@H](N)CS)C(=O)N[C@@H](CCCN=C(N)N)C(=O)N[C@@H](Cc1ccc(O)cc1)C(N)=O | - | - | - | 0 | -
Oc1ccccc1-c1csc(-c2ccccc2)n1 | 0 | 0 | 0 | 0 | 0
O=C(NNC(=O)C1[C@H]2CCCC[C@@H]12)c1ccc(=O)oc1 (stereo partly specified) | ? | 79.4µM | 0[11.6 µM] | ? | 22.4µM
CCOc1cc(/C=C2\NC(=O)NC2=O)cc([N+](=O)[O-])c1O | 0 | 0 | 0 | 0 | 0
CC[N+]1(CC(=O)c2ccc(Cl)cc2)CCCCC1 | - | - | - | 0 | 0
COCCNC(=O)c1ccc(-n2c(-c3ccccc3)cc3c2CCCCC3)cc1 | 0 | 0 | - | 0 | 0
Cc1c(-c2cccc(NC(=O)Nc3ccccc3)c2)nc2ncccn12 | 0 | 0 | - | 0 | ?
Cn1nnnc1Sc1ncnc2scc(-c3ccccc3)c12 | ? | 28µM | 0 | 0 | ?
O=C(OCC12CC3CC(CC(C3)C1)C2)c1ccc(NCc2cc(O)ccc2O)cc1 | ? | - | 0 | 0 | 0
CN(Cc1cnc2nc(N)nc(N)c2n1)c1ccc(C(=O)N[C@@H](CCC(=O)O)C(=O)O)cc1 | 32µM! | 40µM | 0 | ? | 32µM!
O=[N+]([O-])c1ccc(O)c(Nc2ncnc3ccccc23)c1 | ? | 28µM | 0 | 0 | 0
CCN1C(=O)/C(=C/C=C2\N(CC)c3cc(S(=O)(=O)N(C)C)ccc3N2c2ccccc2)SC1=S | 0 | 3.5µM | ? | ? | ?
Cc1c2ccccc2nc2c(F)c(NCCO)c(F)c(F)c12 | ? | ? | ? | 79.4µM | ?
CCc1ccc(OCCCSc2nc(-c3ccc(C(C)(C)C)cc3)nc3cc(=O)[nH]n23)cc1 | - | 18µM | - | 0 | ?
O=Cc1ccc(O)cc1 | - | - | - | 0 | 0
CCOC(=O)C1=C(C)N(C)C(=O)C1CC(=O)O (stereo unspecified) | 79µM | 0 | 0 | 0 | 0
COc1cc(/C=N/N2C(=O)CSC2=S)ccc1O | 0 | 0 | ? | 79µM | 13µM
COc1ccc(NC(=O)/C(C#N)=C/c2ccc(C)o2)cc1 | 0 | 0 | - | 0 | 0
CCSc1ccccc1C(=O)Nc1ccc(-c2nc3ccccc3s2)c(O)c1 | 0 | 0 | - | 0 | 0
CCOC(=O)CN1C(=N)N(c2nc(NC(C)C)nc(NC(C)C)n2)CC1=O | 0 | 0 | 0 | 0 | 0
O=C(COC(=O)c1cc(-c2ccco2)nc2ccccc12)NCc1ccc2c(c1)OCO2 | ? | 28µM | 0 | 0 | 0
SMILES | POLH inh | POLB inh | WRN helicase inh | POLK inh | Pol iota inh
Cc1ccc(/C=C/c2onc(C)c2S(=O)(=O)N2CCC(C(=O)N3CC(C)Oc4ccccc43)CC2)cc1 (stereo unspecified) | 0 | 0 | - | 0 | 0
CC1=NN(c2ccccc2C)C(=O)C1 | 0 | - | 0[11.6 µM] | 0 | 3.2µM
O=c1/c(=C\c2cc([N+](=O)[O-])cc([N+](=O)[O-])c2O)sc2nc3ccccc3n12 | ? | 18µM | 35µM | ? | ?
Cc1nn(-c2nc(-c3ccc(F)cc3)cc(C(F)(F)F)n2)c(C)c1Br | 0 | 0 | - | 0 | 0
O=C(NNC(=O)c1ccc(-c2ccccc2)cc1)c1ccccc1 | ? | 0 | 0[11.6 µM] | 0 | 79µM
O=C(Nc1ncc([N+](=O)[O-])s1)c1ccccc1Br | 50µM | ? | 0 | ? | 28µM
Cc1ccccc1NS(=O)(=O)c1ccc2[nH]cc(C(=O)N(C)Cc3ccco3)c(=O)c2c1 | 8.91µM | 20µM | 0 | ? | ?
C=CCNc1nc(N)c([N+](=O)[O-])c(Nc2ccccc2OC)n1 | 0 | 0 | 0 | 0 | 0
O=c1c(-c2ccc(F)cc2)nc2cnc(N3CCNCC3)nc2n1-c1ccccc1 | - | - | - | 0 | -
CCC(C)NC(=O)Cn1c(=O)n(Cc2ccc(C(=O)NCc3ccc(C)cc3)cc2)c(=O)c2ccccc21 (stereo unspecified) | ? | 20µM | - | 0 | 0
CCN(CC)S(=O)(=O)c1ccc(N=Nc2c(C)[nH]n(C(N)=S)c2=O)cc1 | 0 | 40µM | 0 | 0 | 0
CN(C(=O)Cn1nnc(-c2ccc(S(C)(=O)=O)cc2)n1)c1ccccc1 | 0 | 0 | - | 0 | 0
Cc1cc(NC(=O)CCNS(=O)(=O)c2ccc3c(c2)CCCC(=O)N3)ccc1Br | 0 | 0 | - | 0 | 0
COc1cc(/C=C2\C(=N)N3N=CSC3=NC2=O)cc(Br)c1OC(=O)c1ccco1 | 79µM | ? | 0 | 0 | ?
CC(C)c1cnc2c(c1SCc1cccc(C(F)(F)F)c1)c(=O)n(C)c(=O)n2C | 0 | 0 | - | 0 | 0
Cn1c(/N=C/c2c(O)ccc3ccccc23)nc2ccccc21 | 89µM | 50µM | 45µM | 0 | 7.9µM
Cc1ccc(-c2csc3ncnc(SCc4ccc(C(=O)O)cc4)c23)cc1 | 79µM | ? | 0[11.6 µM] | 0 | 0
O=C(COC(=O)/C=C/c1ccc(Br)o1)Nc1ccccc1F | - | 25.1µM | - | - | -
O=C(CCCN1C(=O)/C(=C\c2cccs2)SC1=S)Nc1cccc(C(=O)O)c1 | 0 | 0 | 0 | 0 | 0
c1ccc(CSc2nnnn2-c2ccccc2)cc1 | 0 | 0 | 0 | 0 | 0
CC=Cc1cc2c(c(=O)o1)C(=O)C(O)C(C)O2 (stereo unspecified) | ? | - | 0 | 0 | 50µM
CC1CC(=O)c2c(cc3c(-c4c(O)cc(O)c5c(O)c6c(cc45)OC(C)CC6=O)c(O)cc(O)c3c2O)O1 (stereo unspecified) | 10µM | 18µM | ? | ? | 1.1µM
Cc1cccc(CCNC(=O)c2c[nH]c3ccc(S(=O)(=O)Nc4ccccc4F)cc3c2=O)c1 | 0 | 0 | - | 0 | ?
NC(=O)C1=CN(C2OC(COP(=O)(O)OP(=O)(O)OC[C@H]3O[C@@H](n4cnc5c(N)ncnc54)[C@H](OP(=O)(O)O)[C@@H]3O)C(O)C2O)C=CC1 (stereo partly specified) | - | - | - | 0 | -
O=C(O)c1ccccc1/C=N/Nc1ccc(S(=O)(=O)N2CCCC2)cc1[N+](=O)[O-] | 0 | 0 | 0 | 0 | 0
SMILES | POLH inh | POLB inh | WRN helicase inh | POLK inh | Pol iota inh
Cc1ccccc1/C=N/N1C(=O)CSC1=S | 0 | 0 | 0 | 0 | 0
COC(=O)CC1Oc2ccc(Cl)cc2-n2cc(-c3ccc(C)cc3)nc21 (stereo unspecified) | 0 | 0 | - | 0 | 0
O=C(Nc1ccc(N2CCOCC2)c2nonc12)C1CCCC1 | 0 | 0 | 0 | 0 | ?
O=C(COc1cccc([N+](=O)[O-])c1)N/N=C/c1ccco1 | ? | 0 | 0[11.6 µM] | 0 | 28µM
Cc1ccccc1OCCn1c(=N)n(C(C)C)c2ccccc21 | 0 | 0 | - | 0 | 0
CO/N=C(\C(=O)N[C@@H]1C(=O)N2C(C(=O)O)=C(CSc3nc(=O)c(O)nn3C)CSC12)c1csc(N)n1 (stereo partly specified) | 11µM | 14µM | - | ? | 25µM
